A short description of assay [1]: qHTS RealTime-Glo MT Cell Viability Assay in HEK293 cells - 40 hour (AID 1224874). Further: nearly all actives have a fitted effect of over 50% in size. Further: potency means the concentration at half of the fitted maximal effect. As to conditions: RealTime-Glo luminescence; max response: stronger effect = lower value. The gist of the method: (§1)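 Kinetic, non-lysing viability readout. Seed HEK293 (600/well) with reagent, incubate 5 h at 37 C/5% CO2, pin 23 nL compound in DMSO, incubate at 37 C, read luminescence at 0, 8, 16, 24, 32, 40 h.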

Assay [2] can be described thus: A CellTox Green Cytotoxicity Assay to monitor cytotoxicity in HEK293 cells - 24 hour (AID 1224875). Further: series mostly up to about 77 µM; nearly all actives have a fitted effect of over 45% in size. The gist of the method: (§2)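 Real-time, in one plate: 600 HEK293 cells/well with dead-cell DNA dye, pinned compound after 5 h, 37 C incubation over 40 h; viable cells give no appreciable fluorescence.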
A short description of assay [3]: A CellTox Green Cytotoxicity Assay to monitor cytotoxicity in HepG2 cells - 16 hour (AID 1224876). Further: nearly all actives have a fitted effect of over 45% in size. The gist of the method:
(§3)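 Cytotoxicity was tracked as dead-cell DNA fluorescence in HepG2 cells treated with test compounds at 37 C; each time-point value comes from one kinetic series spanning 0, 8, 16, 24, 32 and 40 h.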

A short description of assay [4]: qHTS RealTime-Glo MT Cell Viability Assay in HepG2 cells - 32 hour (AID 1224877). Further: nearly all actives have a fitted effect of over 55% in size. The gist of the method:
(§4)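 Compound treatment began 5 h after plating HepG2 cells (600/well) with NanoLuc luciferase and prosubstrate. Plates stayed at 37 C for 40 h; luminescence was captured at six time points, 0 h through 40 h.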
On the technique in general: Quantitative high-throughput screening tests each substance at several concentrations.

Assay [5] is described as follows: A CellTox Green Cytotoxicity Assay to monitor cytotoxicity in HepG2 cells - 24 hour (AID 1224878). Further: nearly all actives have a fitted effect of over 45% in size. The essentials: as §3
Assay [6] is described as follows: A CellTox Green Cytotoxicity Assay to monitor cytotoxicity in HepG2 cells - 40 hour (AID 1224879). Further: nearly all actives have a fitted effect of over 40% in size. The essentials: as §3
Assay [7] in a line: qHTS RealTime-Glo MT Cell Viability Assay in HEK293 cells - 0 hour (AID 1224880). Further: top concentration of the series differs between compounds; nearly all actives have a fitted effect of over 45% in size. The essentials:
as §1

A short description of assay [8]: A CellTox Green Cytotoxicity Assay to monitor cytotoxicity in HEK293 cells - 32 hour (AID 1224881). Further: nearly all actives have a fitted effect of over 40% in size. The essentials:
as §2

A short description of assay [9]: A CellTox Green Cytotoxicity Assay to monitor cytotoxicity in HepG2 cells - 0 hour (AID 1224882). Further: nearly all actives have a fitted effect of over 35% in size. The essentials: as §3
Assay [10] can be described thus: A CellTox Green Cytotoxicity Assay to monitor cytotoxicity in HepG2 cells - 32 hour (AID 1224883). Further: nearly all actives have a fitted effect of over 50% in size. The gist of the method: as §3
Assay [11] can be described thus: A CellTox Green Cytotoxicity Assay to monitor cytotoxicity in HEK293 cells - 8 hour (AID 1224884). Further: nearly all actives have a fitted effect of over 35% in size. The essentials:
as §2

A short description of assay [12]: qHTS RealTime-Glo MT Cell Viability Assay in HepG2 cells - 16 hour (AID 1224885). Further: nearly all actives have a fitted effect of over 50% in size. The essentials:
as §4

Assay [13] can be described thus: qHTS RealTime-Glo MT Cell Viability Assay in HEK293 cells - 24 hour (AID 1224886). Further: nearly all actives have a fitted effect of over 50% in size. Further: potency means the concentration at half of the fitted maximal effect. The essentials:
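Quantitative high-throughput screen of the Tox21 10K library in HEK293: cells and RealTime-Glo reagents plated together, compound added at 5 h, luminescence monitored through 40 h at 37 C.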

The nature of assay [14]: qHTS RealTime-Glo MT Cell Viability Assay in HEK293 cells - 8 hour (AID 1224887). The gist of the method:
as §1

Assay [15] is described as follows: A CellTox Green Cytotoxicity Assay to monitor cytotoxicity in HEK293 cells - 16 hour (AID 1224888). Further: nearly all actives have a fitted effect of over 35% in size. The essentials: as §2
Assay [16] in a line: qHTS RealTime-Glo MT Cell Viability Assay in HepG2 cells - 0 hour (AID 1224889). Further: nearly all actives have a fitted effect of over 50% in size. The gist of the method: as §4
Assay [17] can be described thus: A CellTox Green Cytotoxicity Assay to monitor cytotoxicity in HepG2 cells - 8 hour (AID 1224890). Further: nearly all actives have a fitted effect of over 45% in size. The essentials:
as §3

A short description of assay [18]: qHTS assay to identify small molecule antagonists of the estrogen receptor alpha (ER-alpha) signaling pathway using the BG1 cell line in the presence of 0.1 nM 17-beta-estradiol - cell viability counter screen (AID 1259241). Further: nearly all actives have a fitted effect of over 40% in size. The gist of the method:
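The cell line endogenously expresses full-length ER-alpha and carries four EREs driving luciferase. Cells are cultured 5 days hormone-free, treated 22 hr with compounds and 0.1 nM estradiol, then viability is read by fluorescence.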

Assay [19] in a line: qHTS assay to identify small molecule antagonists of the androgen receptor (AR) signaling pathway using the MDA cell line in the presence of 0.5 nM R1881 - cell viability counter screen (AID 1259242). Further: nearly all actives have a fitted effect of over 45% in size. The essentials:
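Cells seeded at 3,000/well and allowed 5 hr at 37C, 0% CO2 before compound transfer and R1881 (0.5 nM final) addition; 16 hr later, live-cell protease fluorescence indicated cytotoxicity.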

Assay [20] has as its target Androgen receptor (Homo sapiens) (UniProt P10275). The experiment in a line: qHTS assay to identify small molecule antagonists of the androgen receptor (AR) signaling pathway using the MDA cell line in the presence of 0.5 nM R1881 (AID 1259243). Further: nearly all actives have a fitted effect of over 50% in size. Further: potency means the concentration at half of the fitted maximal effect. The essentials:
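Luminescence from an AR/GR-responsive MMTV-luciferase construct in MDA-kb2 breast carcinoma cells, read 30 min after ONE-Glo, following 16 hr co-treatment with compounds and 0.5 nM R1881.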

Each structure is given as a SMILES string. “And” between values parts separate entries of the source, which are not always exact repeats. Identical values can stand only once. Records with an inconclusive call do not appear. Where a structure was tested more than once in an assay, its records may differ in their call. The source made the active and inactive calls. The call rests on the fitted dose curve; in most records, active means well fitted curve in the direction sought with a large enough effect in the repeat runs; inconclusive means weak or mixed curves; inactive means no such curve, though single readings can be large; an effect the other way counts as inactive or inconclusive.
On the % scale 0 is the no-effect control and ±100 the full control effect.

Androgen receptor (Homo sapiens), sequence (P10275 whole entry, looked up): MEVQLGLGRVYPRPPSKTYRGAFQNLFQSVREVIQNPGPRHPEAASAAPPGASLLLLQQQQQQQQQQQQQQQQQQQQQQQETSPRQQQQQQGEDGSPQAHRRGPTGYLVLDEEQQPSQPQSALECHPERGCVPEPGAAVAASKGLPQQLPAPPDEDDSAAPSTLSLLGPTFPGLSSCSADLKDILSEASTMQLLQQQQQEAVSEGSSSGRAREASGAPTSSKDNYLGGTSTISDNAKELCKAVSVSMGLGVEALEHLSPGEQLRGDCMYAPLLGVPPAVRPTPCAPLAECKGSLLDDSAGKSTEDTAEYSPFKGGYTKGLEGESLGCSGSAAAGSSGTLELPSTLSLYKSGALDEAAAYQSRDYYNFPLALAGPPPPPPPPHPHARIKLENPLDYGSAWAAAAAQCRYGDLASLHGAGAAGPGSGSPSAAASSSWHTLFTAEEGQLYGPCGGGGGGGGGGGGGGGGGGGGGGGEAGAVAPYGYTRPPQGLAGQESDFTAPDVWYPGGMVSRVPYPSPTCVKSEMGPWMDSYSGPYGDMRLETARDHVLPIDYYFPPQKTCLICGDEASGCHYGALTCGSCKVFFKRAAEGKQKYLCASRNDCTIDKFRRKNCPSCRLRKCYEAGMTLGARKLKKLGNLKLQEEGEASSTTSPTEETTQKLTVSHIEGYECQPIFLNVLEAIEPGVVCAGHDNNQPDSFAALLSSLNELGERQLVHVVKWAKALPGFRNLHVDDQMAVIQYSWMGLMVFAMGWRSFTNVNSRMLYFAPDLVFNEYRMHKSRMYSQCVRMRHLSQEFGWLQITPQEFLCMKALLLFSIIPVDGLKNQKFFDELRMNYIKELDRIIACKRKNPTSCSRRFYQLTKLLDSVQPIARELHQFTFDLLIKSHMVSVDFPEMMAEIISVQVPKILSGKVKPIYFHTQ

With `CON(C)C(=O)Nc1ccc(Cl)c(Cl)c1`, the Potency is 43.6 µM (active) in [1]; “inactive and 43.6 µM (active)” in [13]. Besides, in assay [1], the max response is -28.4% (inactive). Also, the Potency entry in [2], in assay [3], in assay [5], in assay [6], in assay [8] and in assay [9] was “inactive” each time. Also, the Potency result in [10], in assay [11], in [15], in [17] and in assay [18] was “inactive” in each case. The result in assay [4], in assay [7], in [12], in [14], in [16] and in assay [19] was inactive.

In the case of `OC(O)C(Cl)(Cl)Cl`, the max response in assay [1] was -9.37% (inactive) and 5.84% (inactive). The Potency result in [2], in assay [3], in assay [5], in assay [6], in assay [8] and in [9] was “inactive” each time. For the same compound, the Potency result in assay [10], in [11], in assay [13], in assay [15], in assay [17] and in [18] was “inactive” in each case. Besides, the result in [4], in assay [7], in assay [12], in [14], in assay [16] and in assay [19] was inactive.

Consider `BrCCBr`, for which the max response in [1] was 4.67% (inactive) and 8.82% (inactive). Moreover, the Potency result in assay [2], in [3], in assay [5], in assay [6], in assay [8] and in assay [9] was “inactive” in each case. Besides, the Potency entry in assay [10], in assay [11], in assay [13], in assay [15], in assay [17] and in assay [18] was “inactive” in each case. Besides, the result in [4], in assay [7], in assay [12], in assay [14], in assay [16] and in assay [19] was inactive.

As for `ClCc1cccnc1`, in assay [1], the max response is 2.33% (inactive) and -1.14% (inactive). Moreover, the Potency entry in assay [2], in assay [3], in [5], in [6], in assay [8] and in [9] was “inactive” in each case. The Potency entry in [10], in assay [11], in assay [13], in assay [17] and in assay [18] was “inactive” throughout. In addition, the call in assay [4], in [7], in assay [12], in [14], in [16] and in assay [19] was inactive.

In the case of `O=c1[nH]c(=O)[nH]c(=O)[nH]1`, the max response in [1] was 1.39% (inactive) and 0.958% (inactive). Besides, the Potency entry in assay [2], in assay [3], in [5], in assay [6], in assay [8] and in assay [9] was “inactive” each time. The Potency result in assay [10], in assay [11], in [13], in assay [15], in assay [17] and in assay [18] was “inactive” throughout. Further, the Potency entry in assay [20] is “inactive”. In addition, the compound was called inactive in assay [4], in [7], in assay [12], in [14], in assay [16] and in assay [19].

On to `CC(C)N1C(=O)c2ccccc2NS1(=O)=O`, for which, in [1], the max response is -5.03% (inactive) and 3.56% (inactive). Besides, the Potency entry in [2], in [3], in assay [5], in assay [6], in [8] and in [9] was “inactive” in each case. The Potency result in [10], in assay [11], in [13], in assay [15], in assay [17] and in assay [18] was “inactive” throughout. Further, the result in assay [4], in [7], in assay [12], in assay [14], in assay [16] and in [19] was inactive.

As for `NCCc1ccc(O)cc1`, in [1], the max response was -18.4% (inactive) and 1.96% (inactive). For the same compound, the Potency entry in [2], in [3], in assay [5], in assay [6], in assay [8] and in assay [9] was “inactive” each time. Also, the Potency result in assay [10], in [11], in assay [13], in [17] and in assay [18] was “inactive” in each case. The call in [4], in [7], in assay [12], in [14], in [16] and in assay [19] was inactive.

For `CCCN(CCC)N=O`, the max response in assay [1] is -0.648% (inactive) and 5.21% (inactive). In addition, the Potency entry in [2], in assay [3], in [5], in assay [6], in [8] and in assay [9] was “inactive” each time. Further, the Potency result in [10], in assay [11], in assay [13], in [15], in [17] and in assay [18] was “inactive” each time. Moreover, the call in assay [4], in assay [7], in assay [12], in assay [14], in [16] and in [19] was inactive.

`Cc1ccc(N)cc1Cl`: the max response in assay [1] was -5.66% (inactive) and 1.08% (inactive). In addition, the Potency result in assay [2], in assay [3], in [5], in assay [6], in assay [8] and in assay [9] was “inactive” throughout. Besides, the Potency result in assay [10], in [11], in assay [13], in [17] and in assay [18] was “inactive” in each case. Also, the compound was classed as inactive in [4], in assay [7], in assay [12], in assay [14], in assay [16] and in assay [19].

With `CC(NC(C)(C)C)C(=O)c1cccc(Cl)c1` (stereo not given), the max response in assay [1] was 6.38% (inactive) and -11.6% (inactive). For the same compound, the Potency result in assay [2], in [3], in assay [5], in assay [6], in [8] and in assay [9] was “inactive” throughout. In addition, the Potency result in assay [10], in assay [11], in [13], in assay [17] and in [18] was “inactive” in each case. The call in assay [4], in assay [7], in assay [12], in [14], in assay [16] and in [19] was inactive.

Take `O=C(NC(=O)c1c(F)cccc1F)Nc1cc(Cl)c(OC(F)(F)C(F)C(F)(F)F)cc1Cl` (stereo not given): the max response in [1] is -33.5% (inactive). Besides, the Potency entry in [2], in [3], in assay [5], in assay [6], in assay [8] and in assay [9] was “inactive” in each case. Also, the Potency result in assay [10], in assay [11], in assay [13], in assay [15], in assay [17] and in assay [18] was “inactive” each time. The compound was called inactive in assay [4], in assay [7], in assay [12], in assay [14], in assay [16] and in assay [19]. For the same compound, in assay [20], the Potency was 19.3 µM (active) and 26.6 µM (active).

Consider `CC(Br)C(=O)O` (stereo not given), for which the max response in [1] was 0.901% (inactive) and -24.8% (inactive). In addition, the Potency result in assay [2], in assay [3], in assay [5], in assay [6], in [8] and in assay [9] was “inactive” throughout. The Potency result in assay [10], in assay [11], in [13], in assay [17] and in assay [18] was “inactive” throughout. Moreover, the result in assay [4], in [7], in [12], in assay [14], in [16] and in [19] was inactive.

For the compound `Cc1cc(-c2cc(C)c(N)c(C)c2)cc(C)c1N`, the max response in [1] is -25.8% (inactive) and -12.6% (inactive). Further, the Potency result in assay [2], in assay [3], in assay [5], in [6], in assay [8] and in [9] was “inactive” throughout. For the same compound, the Potency entry in assay [10], in [11], in assay [13], in assay [15], in [17] and in assay [18] was “inactive” in each case. The result in assay [4], in assay [7], in [12], in assay [14], in assay [16] and in assay [19] was inactive.

For the origin of these results see PubChem BioAssay (Tox21).
